Measurements reported in PubChem BioAssay (NCATS).
Results filed as inconclusive are left out. Calls come from the whole dose curve; as a rule, active = well fitted curve in either direction with a large enough effect (not every such curve was filed as active); inconclusive = small, poorly fitted or top-dose-only effect, or another doubt; inactive = flat fitted curve, though single readings scatter.

experiment: NFAT Signaling Pathway (AID 444); conditions: Jurkat NFAT-bla M1, carbachol, beta-lactamase ratio, 5 h; at 17.2 µM (top of the series) unless noted;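 note: carbachol stimulus at about its EC50 of 1 µM final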
How it was run: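 Read-out: CCF4 FRET ratio (460 nm/530 nm) after 1 h RT dye loading, used for %activity and AC50 from titration series. Cells: Jurkat NFAT-β-lactamase/M1 line, treated with compound plus 1 uM carbachol for 5 h, 37 °C.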
% is set by controls: 0 for no effect and ±100 for the full control effect.

Activity change, negative = inhibition, inactive:
CCOP(=O)(c1ccccc1)C1(C#N)CCCC1 (stereo not drawn) 7.44%, c1cncc(Oc2cccc(Oc3cccnc3)c2)c1 -3.08%, CC(=O)NC(=O)Nc1sc(=S)n(C)c1C 15.7%, COc1ccccc1N(O)C1CC(=O)N(c2ccc(F)cc2)C1=O (stereo not drawn) -3.85%, CCOc1ccc(C2CC(c3ccccc3)Nc3nc(N)nn32)cc1 (stereo not drawn) 6.92%, O=C(O)C1[C@H]2C(=O)N(Cc3cccs3)C[C@]23C=C[C@H]1O3 (stereo partly drawn) -3.3%, O=c1c(-c2ccc(Cl)cc2)[n+]([O-])c2ccccc2n1O -15.3%, Cn1c(=O)c2c(nc(NCc3ccc4c(c3)OCO4)n2Cc2ccccc2Cl)n(C)c1=O -8.43%, CCOC(=O)C(C)c1nc2ccccc2[nH]c1=O (stereo not drawn) -0.784%, CC(NC(=O)Nc1ncccn1)(C(F)(F)F)C(F)(F)F 1.67%, COc1cc(C2C(C#N)=C(N)Oc3cc(C)n(Cc4ccccn4)c(=O)c32)cc2c1OCO2 (stereo not drawn) -12.8%, O=C1C(=O)N(CCN2CCOCC2)C(c2ccccn2)/C1=C(/O)c1ccc(F)cc1 (stereo not drawn) 21.3%, COC(=O)c1ccc(C2/C(=C(\O)c3cccc(OC)c3)C(=O)C(=O)N2CCCN(C)C)cc1 (stereo not drawn) 3.34%, O=C1C2ON(c3ccccc3)C(c3ccncc3)C2C(=O)N1c1ccc(Br)cc1 (stereo not drawn) 10.7%, CCn1c(SCC(=O)NC2CCCCC2C)nnc1-c1ccc(OC)cc1 (stereo not drawn) 19.9%, Cc1cc(C)n(C(=O)CNC(=O)c2cccs2)n1 3.15%, Cc1ccc(/C=c2\sc3n(c2=O)CN(c2ccc(Br)cc2)CN=3)o1 -11.3%, CCOC(=O)c1c(CN2CCN(CCO)CC2)n(C)c2cc(Br)c(OC)cc12 29.2%, CCc1nc2c(sc3nc(N4CCOCC4)c4c(c32)CC(C)(C)OC4)c(=O)o1 -0.695%, CCOC(=O)c1cc(CC)sc1NC(=O)C1CC1 12.8%, O=C1C2ON(c3ccccc3)C(c3cccnc3)C2C(=O)N1c1ccccc1 (stereo not drawn) -5.72%, NC(=O)C(c1ccccc1)C1CCCC1 (stereo not drawn) 1.68%, CCCC1C(c2ccc(OC)cc2)C(C#N)(C#N)C2(C#N)CC1(N)NC2=O (stereo not drawn) -5.15%, CCN(CC)S(=O)(=O)c1ccc2c(c1)c(C(=O)O)cn2C -1.02%, CC(NC(=O)Nc1nccs1)(C(F)(F)F)C(F)(F)F 15.9%, N#C/C(C(=O)N1CCOCC1)=C1/SC(Cc2ccccc2)C(=O)N1c1ccccc1 (stereo not drawn) -2.77%, COc1ccccc1C1C(C#N)=C(N)Oc2cc(C)n(Cc3ccccn3)c(=O)c21 (stereo not drawn) -9.78%, Cc1cc(C)c(C#N)c(OCC(=O)c2ccccc2)n1 -4.3%, CC(=O)C1=C(O)C(=O)N(c2ccc(Br)cn2)C1c1ccccc1F (stereo not drawn) 1.82%, Cn1ncc(N=Cc2ccccc2O)c1C(=O)Nc1ccccc1 7.01%, CN(C)CCCNCCCCNC(=O)/C=N/O 11.9%, COc1ccc(C(=O)NCC(=O)n2nc(C)cc2C)cc1OC -1.54%, Cc1ccc(-c2ccccc2NC(=O)C2C3C=CC(C3)C2C(=O)O)o1 (stereo not drawn) -9.53%, CCOc1nnnc2c1sc1nc(N3CCOCC3)c3c(c12)CC(C)(C)OC3 -17.4%, O=C(O)CCCCCN1C(=O)CCC1=O 23.1%, C=CCn1c(=S)[nH]c2ccccc2c1=O 10.1%, N#CC1=C(C=Nc2ccccc2O)CCC1 8.46%, COC(=O)c1sccc1NC(=O)c1c(C)cc(=O)oc1C 8.6%, COc1ccccc1N1CCN(CCOc2c(OC)cccc2OC)CC1 12.8%

experiment: Stat Signaling Pathway (AID 446); conditions: ME-180 SIE beta-lactamase reporter, IL-6 stimulated, 5 h; at 17.2 µM (top of the series) unless noted;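 note: ME-180 cervical cancer cells given 40 pM IL-6 alongside compound; SIE-controlled beta-lactamase reporter measured as 460/530 nm FRET emission ratio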
How it was run: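 Screening format detects activators and inhibitors alike: ME-180 SIE-bla cells stimulated at 40 pM IL-6 for 5 hrs with compound, then dual-emission beta-lactamase read at 405 nm excitation.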

activity, negative = inhibition, inactive:
CCOP(=O)(c1ccccc1)C1(C#N)CCCC1 (stereo not drawn) 7.92%, c1cncc(Oc2cccc(Oc3cccnc3)c2)c1 29.4%, CC(=O)NC(=O)Nc1sc(=S)n(C)c1C 1.93%, COc1ccccc1N(O)C1CC(=O)N(c2ccc(F)cc2)C1=O (stereo not drawn) 1.38%, CCOc1ccc(C2CC(c3ccccc3)Nc3nc(N)nn32)cc1 (stereo not drawn) -1.31%, O=C(O)C1[C@H]2C(=O)N(Cc3cccs3)C[C@]23C=C[C@H]1O3 (stereo partly drawn) 2.6%, O=c1c(-c2ccc(Cl)cc2)[n+]([O-])c2ccccc2n1O -2.31%, Cn1c(=O)c2c(nc(NCc3ccc4c(c3)OCO4)n2Cc2ccccc2Cl)n(C)c1=O -2.58%, CCOC(=O)C(C)c1nc2ccccc2[nH]c1=O (stereo not drawn) 4.12%, CC(NC(=O)Nc1ncccn1)(C(F)(F)F)C(F)(F)F -5.56%, COc1cc(C2C(C#N)=C(N)Oc3cc(C)n(Cc4ccccn4)c(=O)c32)cc2c1OCO2 (stereo not drawn) -4.06%, O=C1C(=O)N(CCN2CCOCC2)C(c2ccccn2)/C1=C(/O)c1ccc(F)cc1 (stereo not drawn) -1.73%, COC(=O)c1ccc(C2/C(=C(\O)c3cccc(OC)c3)C(=O)C(=O)N2CCCN(C)C)cc1 (stereo not drawn) 5.36%, O=C1C2ON(c3ccccc3)C(c3ccncc3)C2C(=O)N1c1ccc(Br)cc1 (stereo not drawn) -10.2%, CCn1c(SCC(=O)NC2CCCCC2C)nnc1-c1ccc(OC)cc1 (stereo not drawn) -7.61%, Cc1cc(C)n(C(=O)CNC(=O)c2cccs2)n1 4.05%, Cc1ccc(/C=c2\sc3n(c2=O)CN(c2ccc(Br)cc2)CN=3)o1 0.614%, CCOC(=O)c1c(CN2CCN(CCO)CC2)n(C)c2cc(Br)c(OC)cc12 -13.7%, CCc1nc2c(sc3nc(N4CCOCC4)c4c(c32)CC(C)(C)OC4)c(=O)o1 -6.95%, CCOC(=O)c1cc(CC)sc1NC(=O)C1CC1 -13.8%, O=C1C2ON(c3ccccc3)C(c3cccnc3)C2C(=O)N1c1ccccc1 (stereo not drawn) 1.24%, NC(=O)C(c1ccccc1)C1CCCC1 (stereo not drawn) 15.2%, CCCC1C(c2ccc(OC)cc2)C(C#N)(C#N)C2(C#N)CC1(N)NC2=O (stereo not drawn) -5.79%, CCN(CC)S(=O)(=O)c1ccc2c(c1)c(C(=O)O)cn2C 1.11%, CC(NC(=O)Nc1nccs1)(C(F)(F)F)C(F)(F)F 5.57%, N#C/C(C(=O)N1CCOCC1)=C1/SC(Cc2ccccc2)C(=O)N1c1ccccc1 (stereo not drawn) -8.3%, COc1ccccc1C1C(C#N)=C(N)Oc2cc(C)n(Cc3ccccn3)c(=O)c21 (stereo not drawn) -1.34%, Cc1cc(C)c(C#N)c(OCC(=O)c2ccccc2)n1 -6.66%, CC(=O)C1=C(O)C(=O)N(c2ccc(Br)cn2)C1c1ccccc1F (stereo not drawn) -16.8%, Cn1ncc(N=Cc2ccccc2O)c1C(=O)Nc1ccccc1 0.0885%, CN(C)CCCNCCCCNC(=O)/C=N/O -0.521%, COc1ccc(C(=O)NCC(=O)n2nc(C)cc2C)cc1OC 16.4%, Cc1ccc(-c2ccccc2NC(=O)C2C3C=CC(C3)C2C(=O)O)o1 (stereo not drawn) 11.2%, CCOc1nnnc2c1sc1nc(N3CCOCC3)c3c(c12)CC(C)(C)OC3 -9.58%, O=C(O)CCCCCN1C(=O)CCC1=O 5.29%, C=CCn1c(=S)[nH]c2ccccc2c1=O 4.87%, N#CC1=C(C=Nc2ccccc2O)CCC1 -1.34%, COC(=O)c1sccc1NC(=O)c1c(C)cc(=O)oc1C -6.64%, COc1ccccc1N1CCN(CCOc2c(OC)cccc2OC)CC1 2.04%
